Results reported in PubChem BioAssay AID2570 (National Center for Advancing Translational Sciences (NCATS), 2010).
Records with an inconclusive call do not appear. The source made the active and inactive calls. The call rests on the fitted dose curve; in most records, active means well fitted curve in the direction sought with a large enough effect; inconclusive means small, poorly fitted or top-dose-only effect, or another doubt; inactive means no such curve, though single readings can be large or run the other way.

target: Vasopressin V1b receptor (Homo sapiens) (UniProt P47901); assay: Counterscreen Concentration-Response Assay for Antagonists of the Neuropeptide S Receptor: Vasopressin Receptor Calcium Signal Transduction; conditions: CHO-AVPR1B, vasopressin-stimulated calcium fluorescence, FDSS
Sequence (P47901 whole entry, looked up): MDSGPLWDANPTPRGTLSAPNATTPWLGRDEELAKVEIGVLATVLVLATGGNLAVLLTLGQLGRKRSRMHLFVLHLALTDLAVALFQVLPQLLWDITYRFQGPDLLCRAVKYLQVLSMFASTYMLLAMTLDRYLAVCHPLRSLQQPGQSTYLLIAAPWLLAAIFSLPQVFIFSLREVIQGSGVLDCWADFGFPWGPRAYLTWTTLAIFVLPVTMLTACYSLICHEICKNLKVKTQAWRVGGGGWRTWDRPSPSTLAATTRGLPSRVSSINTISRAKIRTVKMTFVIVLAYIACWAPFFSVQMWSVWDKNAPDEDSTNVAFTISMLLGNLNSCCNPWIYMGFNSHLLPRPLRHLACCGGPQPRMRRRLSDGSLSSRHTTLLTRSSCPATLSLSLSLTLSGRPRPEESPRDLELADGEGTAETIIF
Outline: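 CHO cells stably expressing human AVPR1B, calcium-dye loaded, were given compound, then stimulated with 60 nM vasopressin in HBSS/0.1% BSA. Peak kinetic fluorescence was normalized to DMSO and no-signal controls; AC50 from Hill fits.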

| Structure (SMILES) | max response |
| --- | --- |
| N=c1c2c(ccn1-c1ccccc1)Oc1ccc3ccccc3c1C2c1ccccc1 (stereo not given) | -28.3% (inactive) |
| COc1cccc(C2c3c(ncn(-c4ccccc4Br)c3=N)Oc3ccc4ccccc4c32)c1 (stereo not given) | 18.9% (inactive) |
| COc1ccc(C2c3ccc4ccccc4c3Oc3ncn(CCN4CCOCC4)c(=N)c32)cc1OC (stereo not given) | -8.9% (inactive) |
| COc1cccc(C2c3c(ncn(-c4ccc5c(c4)OCO5)c3=N)Oc3ccc4ccccc4c32)c1 (stereo not given) | -20.7% (inactive) |
| O=C(CCc1ccccc1)Nc1ncnc2c1C(c1ccccc1)c1c(ccc3ccccc13)O2 (stereo not given) | -23% (inactive) |
| COc1cccc(C2c3c(ncn(-c4ccc(-c5ccccc5)cc4)c3=N)Oc3ccc4ccccc4c32)c1 (stereo not given) | -10.6% (inactive) |
| COc1ccc(C2c3ccccc3Oc3ncn(CCN4CCOCC4)c(=N)c32)cc1OC (stereo not given) | 20.8% (inactive) |
| COc1cccc(C2c3c(ncn(-c4ccc(Br)cc4)c3=N)Oc3ccc4ccccc4c32)c1 (stereo not given) | 0.304% (inactive) |
| COc1ccc(-n2cnc3c(c2=N)C(c2cccc(OC)c2)c2c(ccc4ccccc24)O3)cc1 (stereo not given) | -14.1% (inactive) |
| COc1cccc(C2c3c(ncn(-c4cccc(Br)c4)c3=N)Oc3ccc4ccccc4c32)c1 (stereo not given) | -12.3% (inactive) |
| Cc1c(P(=S)(c2ccccc2)c2ccccc2)c2ccccc2n1C/C=C/c1ccccc1 | 0.93% (inactive) |
| O=C(Nc1ncnc2c1C(c1ccccc1)c1c(ccc3ccccc13)O2)c1ccccc1 (stereo not given) | 8.3% (inactive) |
| COc1ccc(C2c3c(ncn(CCCc4ccccc4)c3=N)Oc3ccc4ccccc4c32)cc1OC (stereo not given) | 11.1% (inactive) |
| COc1cccc(C2c3c(ncn(-c4ccc(F)cc4)c3=N)Oc3ccc4ccccc4c32)c1 (stereo not given) | -36.5% (inactive) |
| COc1cccc(C2c3c(ncn(-c4cccc(F)c4)c3=N)Oc3ccc4ccccc4c32)c1 (stereo not given) | -14.9% (inactive) |
| CCOC(=O)CCC(=O)Nc1ncnc2c1C(c1ccccc1)c1c(ccc3ccccc13)O2 (stereo not given) | -0.278% (inactive) |
| COc1ccc(C2c3c(nc(CCc4ccccc4)[nH]c3=O)Oc3ccc4ccccc4c32)cc1OC (stereo not given) | 1.09% (inactive) |
| O=C(NCc1ccccc1)Nc1ncnc2c1C(c1ccccc1)c1c(ccc3ccccc13)O2 (stereo not given) | -5.16% (inactive) |
| COc1cccc(C2c3c(ncn(-c4cccc(Cl)c4)c3=N)Oc3ccc4ccccc4c32)c1 (stereo not given) | -5.71% (inactive) |
| N#CC1=C(NC=NCc2ccccc2)Oc2ccc3ccccc3c2C1c1ccccc1 (stereo not given) | -19% (inactive) |
